Test results published in PubChem BioAssay (Tox21).
Results filed as inconclusive are left out. The source made the active and inactive calls. Unless noted, calls follow the shape of the full dose curve.

Experiments:
[1] = target: Gonadotropin-releasing hormone receptor (Homo sapiens) (UniProt P30968); experiment: Human gonadotropin-releasing hormone receptor (GnRHR) small molecule agonists, calcium flux assay in GnRHR-HEK293 cells (AID 1920063); also: nearly all actives have a fitted effect of over 35% in size
Chain of Gonadotropin-releasing hormone receptor (Homo sapiens) (P30968 whole entry, looked up): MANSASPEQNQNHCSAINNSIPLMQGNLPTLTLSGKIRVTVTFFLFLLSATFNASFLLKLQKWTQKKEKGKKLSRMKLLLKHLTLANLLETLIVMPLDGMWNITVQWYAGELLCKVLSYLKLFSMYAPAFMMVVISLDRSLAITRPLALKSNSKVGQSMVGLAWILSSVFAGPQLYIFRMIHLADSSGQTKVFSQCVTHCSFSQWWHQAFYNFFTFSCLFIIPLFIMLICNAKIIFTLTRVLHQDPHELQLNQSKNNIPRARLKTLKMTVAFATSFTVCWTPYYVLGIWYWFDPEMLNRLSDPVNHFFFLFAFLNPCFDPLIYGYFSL
Summary of the method: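 Fluorescence kinetics (480 nm excitation, 540 nm emission; 3 min, 1 s steps) report calcium mobilisation in human GnRHR-HEK293 cells in agonist mode. Dye incubation: 1 h, 37 C.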

[2] = target: KiSS-1 receptor (Homo sapiens) (UniProt Q969F8); experiment: Human kisspeptin (KISS1R) small molecule agonists, calcium flux assay in KISS1R-HEK293 cells (AID 1920064; active = well fitted activation curve with a large enough effect in the repeat runs)
Chain of KiSS-1 receptor (Homo sapiens) (Q969F8 whole entry, looked up): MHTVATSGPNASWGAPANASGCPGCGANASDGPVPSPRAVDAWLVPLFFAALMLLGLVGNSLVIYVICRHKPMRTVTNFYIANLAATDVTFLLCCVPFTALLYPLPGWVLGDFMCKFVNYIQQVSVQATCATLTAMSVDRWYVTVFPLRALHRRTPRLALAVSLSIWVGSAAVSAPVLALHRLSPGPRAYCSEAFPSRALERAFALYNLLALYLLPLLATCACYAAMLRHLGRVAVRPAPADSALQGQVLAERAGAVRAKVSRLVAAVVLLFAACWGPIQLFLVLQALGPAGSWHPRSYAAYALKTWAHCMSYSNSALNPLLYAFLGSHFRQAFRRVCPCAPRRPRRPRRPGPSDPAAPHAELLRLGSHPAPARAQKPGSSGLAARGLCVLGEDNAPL
Summary of the method: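 Measures KISS1R agonism through calcium-sensitive dye fluorescence in stably transfected HEK293 cells, read for 3 min after pin-tool compound delivery; 15-point titrations in triplicate.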

[3] = G protein-coupled receptor (GPCR) small molecule agonists, calcium flux assay: HEK293 wild type cell line counter screen (AID 1920065)
Summary of the method: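 Readout: fluorescence at 480 nm excitation/540 nm emission, sampled at 1 s intervals for 3 min. Cells had been cultured 18 h, then dye-loaded 1 h at 37 C before compound or ATP addition.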

[4] = p53 small molecule agonists, cell-based qHTS assay with human liver microsomes: qHTS cell viability counter screen (AID 1963579); also: nearly all actives have a fitted effect of over 45% in size
Summary of the method: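 Viability of p53RE-bla cells is measured as CellTiter-Glo luminescence following a 16 h, 37 C incubation with compound, liver microsomes from human donors and NADPH.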

[5] = p53 small molecule agonists, cell-based qHTS assay with rat liver microsomes: qHTS cell viability counter screen (AID 1963580); also: nearly all actives have a fitted effect of over 45% in size
Summary of the method: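 p53RE-bla HCT-116 cells (4,000/well) rested 5 h at 37 C, then given Tox21 compounds in DMSO with rat liver microsomes (0.5 mg/mL final) plus NADPH (0.5 mg/mL final) for 16 h at 37 C. Viability read by CellTiter-Glo luminescence after 30 min at room temperature.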

[6] = target: 5-hydroxytryptamine receptor 2A (Homo sapiens) (UniProt P28223); experiment: 5-hydroxytryptamine receptor 2A (HTR2A) small molecule agonists, cell-based qHTS assay (AID 1963587); also: nearly all actives have a fitted effect of over 30% in size
Chain of 5-hydroxytryptamine receptor 2A (Homo sapiens) (P28223 whole entry, looked up): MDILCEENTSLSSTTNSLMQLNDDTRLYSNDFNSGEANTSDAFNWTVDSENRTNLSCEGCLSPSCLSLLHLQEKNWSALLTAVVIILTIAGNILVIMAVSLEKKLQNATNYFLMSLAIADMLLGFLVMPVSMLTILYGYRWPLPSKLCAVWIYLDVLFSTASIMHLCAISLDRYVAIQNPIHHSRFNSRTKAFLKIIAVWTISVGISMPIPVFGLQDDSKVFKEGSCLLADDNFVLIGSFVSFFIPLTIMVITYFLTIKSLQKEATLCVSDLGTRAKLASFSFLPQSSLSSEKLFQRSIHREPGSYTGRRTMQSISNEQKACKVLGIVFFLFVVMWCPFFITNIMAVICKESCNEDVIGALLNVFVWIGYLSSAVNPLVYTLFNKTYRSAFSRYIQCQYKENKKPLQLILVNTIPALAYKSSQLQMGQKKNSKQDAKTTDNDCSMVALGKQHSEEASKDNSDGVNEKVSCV
Summary of the method: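 HTR2A-CHO cells, plated 18 h at 37 C/5% CO2, dye-loaded 1 h at 37 C; compounds in DMSO added by pin tool (agonist mode). Intracellular calcium flux read as kinetic fluorescence on FDSS over 2 min at 1 s intervals.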

[7] = target: Muscarinic acetylcholine receptor M1 (Homo sapiens) (UniProt P11229); experiment: Cholinergic receptor muscarinic 1 (CHRM1) small molecule antagonists, cell-based qHTS assay (AID 1963588); also: nearly all actives have a fitted effect of over 40% in size
Chain of Muscarinic acetylcholine receptor M1 (Homo sapiens) (P11229 whole entry, looked up): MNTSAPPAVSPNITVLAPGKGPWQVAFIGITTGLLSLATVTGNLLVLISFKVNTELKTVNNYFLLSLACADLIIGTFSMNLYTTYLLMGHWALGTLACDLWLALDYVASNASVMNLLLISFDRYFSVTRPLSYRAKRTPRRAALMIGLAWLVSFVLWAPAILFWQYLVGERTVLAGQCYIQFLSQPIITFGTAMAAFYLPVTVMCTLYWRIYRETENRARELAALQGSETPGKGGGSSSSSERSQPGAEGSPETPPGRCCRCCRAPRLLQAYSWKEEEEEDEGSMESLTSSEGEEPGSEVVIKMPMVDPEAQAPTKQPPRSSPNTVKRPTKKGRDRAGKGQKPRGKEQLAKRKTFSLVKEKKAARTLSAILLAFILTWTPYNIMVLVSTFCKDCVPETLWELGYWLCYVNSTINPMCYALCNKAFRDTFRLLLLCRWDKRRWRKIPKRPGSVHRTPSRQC
Summary of the method: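 CHRM1-CHO calcium-flux assay, antagonist mode. Cells were seeded 18 h, dye-loaded 1 h at 37 C and given compound for 5 min at RT, then acetylcholine was added at 50nM. FDSS fluorescence was read 3 min; 15 concentrations, three runs.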

[8] = target: Muscarinic acetylcholine receptor M1 (Homo sapiens) (UniProt P11229); experiment: Cholinergic receptor muscarinic 1 (CHRM1) small molecule agonists, cell-based qHTS assay (AID 1963589); also: nearly all actives have a fitted effect of over 35% in size
Summary of the method: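 Each compound was tested at 15 concentrations across three independent runs on dye-loaded CHO cells stably expressing human CHRM1, reading intracellular calcium fluorescence kinetically at 1 sec intervals.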

[9] = cAMP Responsive Elements (CRE) small molecule agonists, cell-based qHTS assay (AID 1963590)
Summary of the method: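 Cell line: CRE-bla HEK 293T; medium DMEM/10% dialyzed FBS/0.1 mM NEAA/1 mM pyruvate/25 mM HEPES; 3 h compound exposure; beta-lactamase FRET readout after 2 h substrate loading at RT.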

[10] = target: Beta-2 adrenergic receptor (Homo sapiens) (UniProt P07550); experiment: Adrenergic beta2 receptor (ADRB2) small molecule antagonists, cell-based qHTS assay (AID 1963592); also: series mostly up to about 92 µM; nearly all actives have a fitted effect of over 50% in size
Chain of Beta-2 adrenergic receptor (Homo sapiens) (P07550 whole entry, looked up): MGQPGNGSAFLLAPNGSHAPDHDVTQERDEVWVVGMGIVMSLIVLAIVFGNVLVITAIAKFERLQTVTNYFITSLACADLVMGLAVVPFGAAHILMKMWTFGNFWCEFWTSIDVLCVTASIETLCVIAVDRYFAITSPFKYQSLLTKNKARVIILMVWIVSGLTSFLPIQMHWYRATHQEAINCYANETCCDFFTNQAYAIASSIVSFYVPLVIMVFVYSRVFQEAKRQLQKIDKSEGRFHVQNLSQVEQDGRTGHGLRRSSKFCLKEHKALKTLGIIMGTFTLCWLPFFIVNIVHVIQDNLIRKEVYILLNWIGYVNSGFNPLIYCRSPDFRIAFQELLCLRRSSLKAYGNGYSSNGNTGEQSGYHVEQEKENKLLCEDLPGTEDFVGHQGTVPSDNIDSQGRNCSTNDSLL
Summary of the method: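 Cells (CHO, stable ADRB2 overexpression) incubated 18-20hr at 37C; compounds added from DMSO; agonist mix (1nM isoproterenol, 100uM IBMX, 25uM Ro-20-1724) added; 0.5hr RT; d2-cAMP and anti-cAMP-cryptate added; 1hr RT; 665/615 nm read.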

[11] = target: Beta-2 adrenergic receptor (Homo sapiens) (UniProt P07550); experiment: Adrenergic beta2 receptor (ADRB2) small molecule agonists, cell-based qHTS assay (AID 1963593);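 also: CHO cells stably overexpressing human ADRB2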
Summary of the method: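 CHO cells stably over-expressing ADRB2 were plated overnight at 37C, then dosed with compounds plus a stimulation mix containing 100uM IBMX and 25uM Ro-20-1724 for 0.5hr at room temperature. cAMP was measured by HTRF competition, 1hr.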

[12] = target: D(2) dopamine receptor (Homo sapiens) (UniProt P14416); experiment: Dopamine D2 receptor (DRD2) small molecule agonists, cell-based qHTS assay (AID 1963594); also: nearly all actives have a fitted effect of over 35% in size
Chain of D(2) dopamine receptor (Homo sapiens) (P14416 whole entry, looked up): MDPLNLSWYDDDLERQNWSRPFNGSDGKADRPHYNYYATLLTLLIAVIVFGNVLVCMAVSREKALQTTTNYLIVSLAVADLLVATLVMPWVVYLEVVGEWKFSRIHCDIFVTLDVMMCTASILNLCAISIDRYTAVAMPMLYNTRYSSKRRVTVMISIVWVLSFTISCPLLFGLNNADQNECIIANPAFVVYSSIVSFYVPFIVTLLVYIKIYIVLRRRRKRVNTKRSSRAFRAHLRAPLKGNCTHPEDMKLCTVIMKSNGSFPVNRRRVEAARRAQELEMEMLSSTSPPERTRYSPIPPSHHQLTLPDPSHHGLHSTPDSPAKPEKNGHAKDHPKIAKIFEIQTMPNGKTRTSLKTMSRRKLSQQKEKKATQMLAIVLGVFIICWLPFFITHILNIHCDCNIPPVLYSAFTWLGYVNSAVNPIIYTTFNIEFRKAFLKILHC
Summary of the method: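 HEK293 cells stably expressing DRD2 were cultured 24 h at 37 C, then given Ro20-1724 (0.1 mM final) and compounds for 10 min at room temperature. NKH477 (200nM) was then added for 30 min. cAMP was read by HTRF.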

[13] = target: D(2) dopamine receptor (Homo sapiens) (UniProt P14416); experiment: Dopamine D2 receptor (DRD2) small molecule antagonists, cell-based qHTS assay (AID 1963595; active = well fitted inhibition curve with a large enough effect in the signal ratio in the repeat runs, with a control signal flat; the % refers to the signal ratio)
Summary of the method: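 Human DRD2 antagonist qHTS measuring cAMP by HTRF. The cells are exposed to compound for 10 min, then to NKH477 (200 nM) and quinpirole (12 nM) for 30 min at RT, with Ro20-1724 (0.1 mM) present throughout.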

[14] = target: 5-hydroxytryptamine receptor 2A (Homo sapiens) (UniProt P28223); experiment: 5-hydroxytryptamine receptor 2A (HTR2A) small molecule antagonists, cell-based qHTS assay (AID 1963586); also: nearly all actives have a fitted effect of over 45% in size
Summary of the method: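 Antagonist-mode intracellular calcium assay: DOI (4 nM) added after 5 min compound pre-incubation at room temperature to dye-loaded HTR2A-CHO cells. Fluorescence followed for 3 min, sampled every second.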

[15] = p53 small molecule agonists, cell-based qHTS assay: qHTS cell viability counter screen (AID 1963581); also: nearly all actives have a fitted effect of over 45% in size
Summary of the method: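 In the same plates used for the p53 bla reporter, HCT-116 cells given compounds for 16 h at 37 C received CellTiter-Glo; luminescence was recorded 30 min later at room temperature.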

[16] = p53 small molecule agonists, cell-based qHTS assay with human liver microsomes (AID 1963577);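 also: p53 response element beta-lactamase reporter cells with liver microsomes plus NADPH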
Summary of the method: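 HLM-supplemented p53RE-bla reporter assay: 16 h compound exposure at 37 C, microsomes and NADPH each 0.5 mg/mL final, read by fluorescence intensity.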

[17] = p53 small molecule agonists, cell-based qHTS assay with rat liver microsomes (AID 1963578)
Summary of the method: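 Quantitative HTS of the Tox21 10K library: p53RE-bla cells, rat liver microsomes plus NADPH at 0.5 mg/mL final each, 16 h at 37 C, beta-lactamase fluorescence detection.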

[18] = p53 small molecule agonists, cell-based qHTS assay (AID 1963582; active = well fitted activation curve with a large enough effect in the signal ratio in the repeat runs, not every such curve was filed as active; the % refers to the signal ratio)
Summary of the method: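 Compounds are pin-transferred in DMSO onto p53RE-bla cells and incubated 16 h at 37 C. The B/G FRET beta-lactamase substrate is then applied for 2 h at RT and fluorescence recorded.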

[19] = cAMP Responsive Elements (CRE) small molecule antagonists, cell-based qHTS assay (AID 1963591; active = well fitted inhibition curve with a large enough effect in the signal ratio in the repeat runs, not every such curve was filed as active; the % refers to the signal ratio)
Summary of the method: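 Inhibition of NKH477-driven (0.25 uM final) CRE-beta-lactamase signal in HEK293T cells, 3 h compound exposure at 37 °C, detected by FRET substrate fluorescence.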

Measured: Potency

COP(=O)(OC)OC(Br)C(Cl)(Cl)Br (centres undefined)
not listed: [14] | [15] | [16] | [17] | [18] | [19]
inactive: all other assays above

Cc1ccc(O)cc1C
inactive: [14] | [6] | [7] | [10] | [12] | [13]

CC(C)=CC1C(C(=O)OCc2coc(Cc3ccccc3)c2)C1(C)C (centres undefined)
not listed: [6] | [11] | [16] | [17] | [18] | [19]
inactive: all other assays above

CCCCNP(N)(N)=S
not listed: [3] | [11]
inactive: all other assays above
